# Measurements as given in PubChem BioAssay.
# Where “and” joins values, the source holds several entries; their conditions need not be identical. Equal entries are not always repeated. Values without a mark were called inactive. Calls of active or inactive are those of the source. How the calls were made is not given here.
# Assays:
# [1] = tested on: Botulinum neurotoxin type F light chain protease (Clostridium botulinum); assay: Clostridium botulinum type F light chain protease inhibitors, microsphere substrate cleavage, validation (AID 588459); settings: multiplex microsphere protease substrate cleavage assay, flow cytometry; at 10 µM; hits give high values
# [2] = target: Botulinum neurotoxin type A (Clostridium botulinum) (UniProt P0DPI0); assay: BoNT/A light chain protease inhibitors, biochemical, multiplex microsphere flow cytometry, validation set (AID 588460); settings: at 10 µM, hits give high values
# [3] = target: Lethal factor (Bacillus anthracis) (UniProt P15917); assay: Bacillus anthracis lethal factor inhibition, microsphere flow cytometry protease assay, validation at 10 µM (AID 588461); settings: multiplex microsphere protease cleavage assay, hits give high values
SMILES,inhibition [1],inhibition [2],inhibition [3]
CCC12CN3CC(CC)(CN(C1)C31C(=O)N(C)c3ccc(C)cc31)C2=O (stereo unspecified),-1.6%,0.1%,-7.3%
C=CCc1cccc2cc(C(=O)Nc3ccc(CC(=O)O)cc3)c(=O)oc12,1.3%,-0.1%,0.8%
COc1cccc(CN2C(=O)N(C(C)C)C(N(O)C(=O)NC(C)C)C2(C)C)c1OC (stereo unspecified),-1.7%,-0.8%,-2.1%
CCCCOn1c(C)c(C(C)=O)c2c3no[n+]([O-])c3ccc21,1.9%,0.2%,-1.9%
CCN(CC)CC(=O)Nc1c(C)cccc1C,2.8% and -0.5%,0.5% and -2.3%,-6.6% and -3.8%
O=C(C1CCCCC1)N1CC(=O)N2CCc3ccccc3C2C1 (stereo unspecified),-2.5%,-1.1%,3.9%
CC(COc1ccccc1)N(CCCl)Cc1ccccc1 (stereo unspecified),0.1%,-2.7%,-5.9%
Cn1c(SCC(=O)c2ccccc2)nnc1-c1ccncc1,1.7%,0.4%,3.4%
Cc1onc(-c2c(Cl)cccc2Cl)c1C(=O)NC1C(=O)N2C1SC(C)(C)C2C(=O)O (stereo unspecified),1.2%,0.2%,2.3%
COc1cc2nc(N3CCN(C(=O)C4COc5ccccc5O4)CC3)nc(N)c2cc1OC (stereo unspecified),-0.3%,0%,-2.9%
COc1cc(C2CC(=O)NC3=C2C(=O)CC(C)(C)C3)ccc1O (stereo unspecified),-1.7%,0.3%,0%
C[C@]12CCC(=O)C=C1CC[C@@H]1[C@@H]2C(=O)C[C@@]2(C)[C@H]1CC[C@]2(O)C(=O)CO,-4.6%,-1.7%,-0.3%
Cc1cc(-c2nn(-c3ccccc3F)cc2CN2CCC(O)CC2)c(C)s1,-1.7%,0.2%,-1.4%
CC(=O)Oc1ccc(C2OC(=O)c3ccccc3N2C(C)=O)cc1 (stereo unspecified),2%,0.3%,3.3%
COc1ccc(N2C(=O)C3C(C2=O)C(C(=O)c2ccccc2)N2CCCC32)cc1 (stereo unspecified),1.6%,-0.2%,-3.5%
CCCC(=O)Nc1ccccc1NC(C)=O,1.4%,0.3%,-2.9%
O=C(O)CCSCCC(=O)O,1.3%,-1.1%,-7.4%
Oc1ccc(Oc2ncc(Cl)cc2Cl)cc1,1.4%,-0.7%,-2.9%
CC1(C)CC(=O)c2cn3c(nc2C1)nc1ccccc13,1%,-0.2%,0%
CCOC(=O)c1cnc2ccccc2c1NCCO,-1.1%,0%,5.8%
O=C(Cc1ccc(Br)cc1)c1ccc(O)cc1O,-3.5%,-0.4%,-5.4%

SMILES,inhibition [1],inhibition [2],inhibition [3]
O=C(CC(C(=O)O)c1c[nH]c2ccccc12)c1ccccc1 (stereo unspecified),0.3%,2%,6.4%
COC(=O)c1ccccc1NC(=O)c1ccc(COc2ccc3c(c2)CCC3)cc1,2.7%,-0.5%,2%
COc1ccc(-c2[nH]ncc2C=O)cc1OC,-3.5%,-0.8%,-2.5%
O=C(CNC(=O)OCc1ccccc1)NC1CCCCCC1,-1%,-1.8%,-3.4%
CCOC(=O)c1cccc(C(=O)OCC)n1,3.1%,-0.6%,-6.9%
C[C@H](CCC(=O)O)[C@H]1CC[C@H]2[C@@H]3C(=O)C[C@@H]4CC(=O)CC[C@]4(C)[C@H]3CC(=O)[C@]12C,-1.4%,-0.5%,-0.9%
Cc1ccc2c(c1)c1c3n2CCCNC3CCC1 (stereo unspecified),9.2%,1.9%,0.5%
CN(C)CCN(Cc1ccccc1)c1ccccn1,2.2%,0%,-0.2%
COc1ccc2c3c([nH]c2c1)C1(NCC3)C(=O)Nc2ccccc21 (stereo unspecified),-3%,-0.7%,-4.5%
CCCCCCCCNC(C)C(O)c1ccc(SC(C)C)cc1 (stereo unspecified),-4.9%,-1.5%,-9.4%
CC(C)[N+]1(C)[C@@H]2CC[C@H]1CC(OC(=O)C(CO)c1ccccc1)C2 (stereo partly specified),-2.9%,1%,-3%
CCC(C)NCCOCCOc1ccc(Cl)cc1Br (stereo unspecified),0.5%,0.2%,-2.1%
CC(NCCC(c1ccccc1)c1ccccc1)c1ccccc1 (stereo unspecified),-5.9%,-1.1%,3.4%
O=C1NC(=O)C(c2ccccc2)(c2ccccc2)N1,1.3% and 5.2%,-1% and -1.4%,0.3% and -2.4%
COc1ccc(S(=O)(=O)NCc2ccco2)c2ccccc12,4.7%,0.4%,1%
COc1ccc(OCc2cccc(C(=O)NN)c2)cc1,0.1%,1.2%,-6.1%
CC(C)NC(=O)c1ccc(C(C)C)cc1,-2.3%,-1.2%,-2.8%
CN1CC2CCCC3(C1)C(=O)NC1(CCCCC1)N=C23 (stereo unspecified),2.2%,-0.6%,-5.3%
CCN(CC)CCNC(=O)c1ccc(NC(C)=O)cc1,3.4% and 3.6%,1.2% and -1.2%,-6.2% and -1.6%
Cc1ccsc1/C=N\NC(=O)c1ccc2c(c1)OCO2,2.9%,0.4%,-1.3%
CCCC(=O)O[C@]1(C(=O)CCl)[C@@H](C)C[C@H]2[C@@H]3CCC4=CC(=O)C=C[C@]4(C)[C@@]3(F)C(=O)C[C@@]21C,0.9%,-0.6%,1%

SMILES,inhibition [1],inhibition [2],inhibition [3]
NC(=O)c1cnccn1,0.4%,0.7%,5.7%
CC12CN3CC(C)(CN(C1)C3c1ccc(Cl)cc1Cl)C2=O (stereo unspecified),-0.6%,0.5%,0.1%
Cc1ccc(/C=N/NC(=O)C2(C)CC2(Br)Br)cc1 (stereo unspecified),1.3%,-0.4%,-5.6%
O=C1CC(c2ccc(O)cc2)Oc2cc(O)cc(O)c21 (stereo unspecified),-2.6%,-1.8%,-0.4%
COC(=O)c1ccc(CC(=O)c2ccc(O)cc2O)o1,-3.4%,-0.8%,-5.4%
CC(=O)N1N=C(c2cccs2)CC1c1ccc(C)o1 (stereo unspecified),-1.2%,-0.8%,1.7%
C=C(C)COc1ccc(-c2nc(N)ncc2-c2ccc(OC)cc2)c(O)c1,2.8%,1.4%,-5.3%
Cc1ccc2[nH]c3c(c2c1)CN(C(=O)CN1CCSCC1)CC3,61.5% (active),3.7%,11.6%
COc1ccc2[nH]c3c(=O)n(/N=C/[C@H]4C(C)C=C(C)CC4C)c(=O)[nH]c3c2c1 (stereo partly specified),-1.7%,-0.6%,7.1%
CC12CCCCN1CCCc1c2[nH]c2ccccc12 (stereo unspecified),-1.1%,-0.2%,-11.1%
Cc1nnc(SCC(=O)N2CCCC(C(=O)c3ccc(Cl)cc3)C2)o1 (stereo unspecified),2.8%,0.9%,-6.4%
NC(=O)C1CCCNC1 (stereo unspecified),1.6%,-0.4%,5.4%
Cc1ccc(N2CCN(C(=S)c3ccc(-c4cccc([N+](=O)[O-])c4)o3)CC2)cc1,-0.6%,-1.4%,-5.3%
CC(C)C[C@H](NC(=O)[C@@H]1Cc2ccccc2CN1C(=O)OC(C)(C)C)C(=O)NCC1CCC(C(=O)O)CC1 (stereo partly specified),3%,0.3%,-3.6%
CCc1cc2c(=O)c(-c3ccc(F)cc3)c(C)oc2cc1OCC(=O)O,3.9%,2.2%,-1.1%
COc1ccc2c(c1)C=CC1(O2)N(CCO)c2ccccc2C1(C)C (stereo unspecified),3%,-0.7%,-7.3%
CCCCOc1ccc(OCCCN2CCOCC2)cc1,-1.1%,0.4%,-4.8%
CN1CCCC(OC(=O)c2ccc3c(c2)OCCO3)C1 (stereo unspecified),1%,0.8%,-2.2%
CC1(C)CC(NC(=O)C23CCC(C)(C(=O)C2=O)C3(C)C)CC(C)(C)N1 (stereo unspecified),2.9%,-0.7%,-4.5%
Cc1cc(O)c(C(C)C)cc1C1(c2cc(C(C)C)c(O)cc2C)OC(=O)c2ccccc21,-0.9%,-0.3%,-8.1%
